Data on twelve compounds can be found in PubChem BioAssay (NCI).

Values joined by “and” are separate entries in the source; they are usually repeats but may differ in a detail not shown here. Equal values may be shown once. Compounds without any hit were thinned out: in the full panel of roughly 83,000, 20% have a hit.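 Treatment: one concentration, 48 hours, 96-well format. Scoring: percent growth, with anything below 10 considered active.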 Unmarked numbers belong to inactive results. Active and inactive are the calls of the source.

The subject of the experiment is MDA-MB-468 breast. Briefly: NCI-60 one-dose screen, 48 h (100 = growth as untreated, 0 = no growth, -100 = all killed). As to conditions: 10 µM unless noted.
In the case of `CC(=O)c1cc(O)c2ccccc2c1O`, the growth is 63.9%.

`Cc1cc2nc3c(=O)[nH]c(=O)nc-3n(CC=O)c2cc1C`: the growth is 95.8%.

As for `COc1ccc(Cc2nc3cc(OC)c(OC)cc3c(=O)[nH]2)cc1`, the growth is 56%.

As to `OCC(CO)(CCl)CCl`, the growth is 107%.

As for `CCOC(=O)c1c(C)nc2c(c1N)/C(=C/c1cccs1)C(=O)N2c1ccc(OC)cc1`, the growth is 28.2%.

For `O=C(O)CCC(NC(=O)OCc1ccccc1)C(=O)O` (configuration not stated), the growth is 101%.

For `Cn1cc2c(c1)-c1c(sc3nc(-c4ccc(NC(=O)Nc5cc(C(C)(C)C)on5)cc4)cn13)CC2`, the growth is 68.8%.

Turning to `Cc1ccc(NC(=O)c2cc(/C=C/C(=O)NO)cc(C(F)(F)F)c2)cc1Nc1nccc(-c2cccnc2)n1`, the growth was -24.4% (active).

For `CNCCCNCCCCNCCCN1C(=O)c2ccc3c4c(ccc(c24)C1=O)C(=O)N(CCCNCc1ccccc1OC)C3=O`, the growth is 28.6%.

Turning to `O=[N+]([O-])c1ccc(NCSc2ccc(Cl)cc2)cc1`, the growth was 98.6%.

`O=c1c2c(=NCCCN3CCCC3)cc3c(=O)n(CCCN4CCCC4)c(=O)c4c(NCCCN5CCCC5)cc(c(O)n1CCCN1CCCC1)c2c4-3`: the growth was -62.2% (active).

In the case of `O=C(Nc1ccccc1)Oc1c(Cl)c(Cl)c(Cl)c(Cl)c1Cl`, the growth was 116% and 98.8%.
